# Values joined by “and” are separate entries in the source; they are usually repeats but may differ in a detail not shown here. Identical values can stand only once. This is part of a sample that, as a whole, favours compounds with a hit. Of some 83,000 tested, about 20% had one in any assay.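 The test compound was applied at a single concentration to cells in 96-well plates for 48 hours, and percent growth was recorded.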 Unmarked numbers belong to inactive results. Active and inactive are the calls of the source. Rule for the calls: active = growth percent below 10; inactive = the rest.
# Test system: MDA-MB-468 breast
# Experiment: NCI-60 one-dose screen, 48 h (100 = growth as untreated, 0 = no growth, -100 = all killed)
# Details: 10 µM unless noted
row,Compound,growth
1,Nc1nc(Nc2ccccc2SSc2ccccc2Nc2nc(N)nc(-c3ccc(I)cc3)n2)nc(-c2ccc(I)cc2)n1,109%
2,CCNC(=O)N1CCc2cc(OC)c(OCCc3ccc(OC)cc3)cc2C1c1ccc([N+](=O)[O-])cc1C (stereo not given),-5.05% (active)
3,CC1OC(O[C@@H]2C(O)C(CO)OC(O[C@H]3COC(O[C@H]4CC[C@]5(C)[C@H]6CC[C@]78OC[C@@]9(CC[C@](C)(C=O)C[C@H]97)[C@H](O)C[C@@]8(C)[C@]6(C)CC[C@H]5C4(C)C)[C@@H](OC4OC(CO)[C@@H](O)[C@@H](O)[C@@H]4O)[C@@H]3O)[C@H]2OC2OC[C@@H](O)[C@@H](O)[C@@H]2O)[C@@H](O)[C@@H](O)[C@H]1O (stereo not given in full),34.5%
4,O=C(O)c1ccc(Cl)cc1Nc1ccc(F)cc1,27.9%
5,COc1ccc(CNC(=O)[C@H](O)[C@@H](N)Cc2ccccc2)cc1,106%
6,C=C(C)[C@@H]1CCC[C@]2(C(=O)N3CCN(C)CC3)CC[C@]3(C)[C@@H](CC[C@@H]4[C@@]5(C)CC/C(=N\NC(=O)c6ccncc6)C(C)(C)[C@@H]5CC[C@]43C)[C@@H]12,113%
7,O=C1NCCc2c1noc2-c1ccccc1,99.2%
8,O=S(=O)(Nc1ccc(C2CC2)cc1)c1ccc(-c2cnc(C3CC3)o2)cc1,18.4%
9,CC(=O)c1cc(Br)ccc1O,103%
10,O=C(N/N=C/C=C\c1ccccc1)C(=O)N/N=C/C=C/c1ccccc1,105%
11,FC(F)(F)c1ccc(/C=N/Nc2nnc3n2N=C(c2ccc(Cl)cc2)CS3)cc1,74.3%
12,NC1=NC(c2ccccc2)N=C(Nc2ccccc2)N1 (stereo not given),9.95% (active)
13,CC(=O)C1=C(C)NC(NNc2ccccc2)=NC1c1ccc([N+](=O)[O-])cc1 (stereo not given),92.3%
14,CCOC(=O)CC(c1ccccc1)C(C#N)c1ccccc1 (stereo not given),101%
15,CN(C)c1ccc(Cc2ccc(N(C)C)cc2Cl)c(Cl)c1,88.7%
16,CCCCN(CCCC)c1ccc(C(=O)O)cc1,101%
17,C=C(C)[C@@H]1CC[C@]2(C(=O)O)CC[C@]3(C)[C@H](CC[C@@H]4[C@@]5(C)C[C@@H](CC#Cc6ccc(Cl)cc6)C(=O)C(C)(C)[C@@H]5CC[C@]43C)[C@@H]12,16.9%
18,COc1cc(/C(=C2/O[C@@H]([C@H]3COC(C)(C)O3)[C@H]3OC(C)(C)O[C@@H]23)c2ccc3c(c2)OCO3)cc(OC)c1OC,69.6%
19,CCN(CC)c1ccc2cc(C(Nc3ccc(C)cc3)c3nnnn3C(C)(C)C)c(=O)oc2c1 (stereo not given),105%
20,Cc1ccc(-c2cc(C(=O)N3N=C(c4ccc(N)cc4)CC3c3ccc(Cl)cc3)c3ccccc3n2)cc1 (stereo not given),14.1%

row,Compound,growth
1,O=C(C[C@]1(O)C(=O)Nc2ccc(Br)cc21)c1ccco1,109%
2,COc1ccccc1CNCCCN1C(=O)c2ccc3c4c(ccc(c24)C1=O)C(=O)N(CCCNCc1ccccc1OC)C3=O,-96.6% (active)
3,COc1ccccc1N1CCN(C(CNS(=O)(=O)c2ccc(Cl)cc2)c2cccnc2)CC1 (stereo not given),98.8%
4,CCOC(=O)c1c(C)c2c(n1Cc1ccccc1)CSCC2=O,-9.03% [100 µM] (active)
5,O=C(CCl)N1c2ccccc2Oc2ccc3ccccc3c21,-72.5% (active)
6,O=C1Nc2ccc(Cl)cc2/C1=C/c1ccc[nH]1,-19.6% (active)
7,C=CCn1c(-c2nc3ccc(C(=C(C#N)C#N)c4ccccc4)cc3[nH]2)cc2cc(Br)ccc21,42.6%
8,O=C(Cn1ccc2ccccc21)Nc1ccc(-c2nc3ccccc3s2)cc1,-50.2% (active)
9,CCc1ccc(-c2nnc(COc3ccc(-c4nc5cc(Cl)c(Cl)cc5[nH]4)cc3OC)o2)cc1,76.4%
10,O=C(CCCCCCN1CC(=O)N2[C@@H](c3cccs3)c3[nH]c4ccccc4c3C[C@H]2C1=O)NO,41.6%
11,Cc1cnc(C(=O)NNc2nc3sc4c(c3c(=O)[nH]2)C(C)CCC4)cn1 (stereo not given),-10.4% (active)
12,CC[C@@H]1C(=O)N(C)c2cnc(Nc3ccc(C(=O)NC4CCC(N5CCN(CC6CC6)CC5)CC4)cc3OC)nc2N1C(C)C (stereo not given in full),-54.1% (active)
13,C=CC(=O)N[C@@H](Cc1ccc(-c2cc(Cl)cc(Cl)c2)cc1)[C@@H](O)[C@H](O)C(=O)O,101%
14,COc1cc(-c2nccc3[nH]c(-c4ccc5cc[nH]c5c4)nc23)cc(OC)c1OC,-36.7% (active)
15,Oc1cc(/C=C/c2nc(N3CCOCC3)c3cc(Cl)c(Cl)cc3n2)cc(O)c1O,85%
16,Cc1c(CC(=S)N2CCOCC2)nnn1-c1cccc(C(F)(F)F)c1,117%
17,CCOC(=O)CSc1nc2ccccc2c(=O)n1Cc1ccc(S(N)(=O)=O)cc1,105%
18,CCOC(=O)CC/C(C)=N\Nc1ccc([N+](=O)[O-])cc1,83.2%
19,O=C1CCC(=O)N1CC1CC2CCC1C2 (stereo not given),104% and 90.6%
20,O=C(NNc1ccc(-c2ccccc2)nn1)c1ccc(F)cc1,98.2%

# Source: PubChem BioAssay (NCI)
